This passage reports growth results from PubChem BioAssay (NCI).

Test systems include HCT-15 colon; HT29 colon; SNB-75 CNS; SNB-19 CNS; U251 CNS; PC-3 prostate; SK-MEL-5 melanoma; UACC-62 melanoma; LOX IMVI melanoma; SK-MEL-28 melanoma; SK-MEL-2 melanoma; SN12C renal; UO-31 renal; TK-10 renal; ACHN renal; CAKI-1 renal; A498 renal; CCRF-CEM leukemia; MOLT-4 leukemia; EKVX NSCLC.
Common to all, as to experiment: NCI-60 one-dose screen, 48 h (100 = growth as untreated, 0 = no growth, -100 = all killed)
Settings in all cases: 10 µM unless noted

About 83,000 compounds went through this panel and 20% of them were active in at least one assay; those are over-represented in the sample as a whole.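 Cells were grown in 96-well plates and exposed to the test compound at a single concentration for 48 hours; results are reported as percent growth, with values below 10 considered active.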 Unmarked numbers belong to inactive results. Calls of active or inactive are those of the source.

For `Cc1cc(C)c(S(=O)(=O)N2CCN(c3cc4c(cc3F)c(=O)c(C(=O)O)cn4C3CC3)CC2)c(C)c1`, the growth in the test on HCT-15 colon was 55.1%; in the test on HT29 colon, 28.3%; in the test with SNB-75 CNS, 36.6%; with SNB-19 CNS it was 66.3%; with U251 CNS it was 19.7%; with PC-3 prostate, 67.9%. Moreover, the growth was 54.9% with SK-MEL-5 melanoma; 76.6% with UACC-62 melanoma; 29.6% in the test with LOX IMVI melanoma; 69.1% in the test with SK-MEL-28 melanoma; 90.5% in the test on SK-MEL-2 melanoma; 13.9% with SN12C renal. For the same molecule, the growth in the test with UO-31 renal was 16.1%; in the test on TK-10 renal it was 86.5%; with ACHN renal, 51.3%; in the test with CAKI-1 renal, 67.1%; with A498 renal, 63%; in the test on CCRF-CEM leukemia, 37.3%. In the test with MOLT-4 leukemia, the growth is 61%.

As to `CCCCCCCCCCCCNC(=S)N/N=C/c1ccc(Cl)c(Cl)c1`, the growth is 87.2% in the test on HCT-15 colon; 82.2% in the test on HT29 colon; 96.8% in the test on SNB-75 CNS; 114% in the test on SNB-19 CNS; 108% with U251 CNS; 107% with PC-3 prostate. The growth with SK-MEL-5 melanoma was 99%; in the test with UACC-62 melanoma it was 95.5%; in the test with LOX IMVI melanoma, 120%; in the test on SK-MEL-28 melanoma, 104%; in the test on SK-MEL-2 melanoma it was 99.8%; in the test on SN12C renal, 101%. The growth in the test on UO-31 renal is 89.2%; in the test on TK-10 renal it was 143%; in the test on ACHN renal it was 94.9%; with CAKI-1 renal it was 101%; with A498 renal, 112%.

In the case of `Cc1oc2nc[nH]c(=O)c2c1C(=O)/C=C/c1ccc(Cl)cc1`, the growth with HCT-15 colon was 19.9%; in the test with HT29 colon, 12.9%; in the test on SNB-75 CNS, -11.4% (active); in the test with SNB-19 CNS, 42%; in the test with U251 CNS, 24.3%; in the test on PC-3 prostate, 34.2%. In addition, the growth in the test on SK-MEL-5 melanoma was 37.5%; in the test with UACC-62 melanoma, 18.2%; in the test on LOX IMVI melanoma, 8.44% (active); in the test on SK-MEL-28 melanoma, 39.4%; with SK-MEL-2 melanoma, 55.7%; with EKVX NSCLC, 62%. Also, the growth is 25.4% in the test on SN12C renal; 37.9% in the test on UO-31 renal; 32.3% in the test with TK-10 renal; 27.2% with ACHN renal; 26.1% in the test with CAKI-1 renal; 40.7% in the test with MOLT-4 leukemia.

For the molecule `COc1cc(/C=C/C(=O)c2ccc(NC(=O)CN3CCN(c4cc5c(cc4F)c(=O)c(C(=O)O)cn5C4CC4)CC3)cc2)cc(OC)c1OC`, the growth is 18.2% with HCT-15 colon; -3.37% (active) in the test with HT29 colon; 76.6% in the test on SNB-75 CNS; 34.9% in the test on SNB-19 CNS; -55.8% (active) in the test on U251 CNS; 21.5% with PC-3 prostate. The growth with SK-MEL-5 melanoma was -42.9% (active); in the test with UACC-62 melanoma it was -23.5% (active); with LOX IMVI melanoma it was -54.7% (active); in the test on SK-MEL-28 melanoma it was 34%; with SK-MEL-2 melanoma, 30%; with SN12C renal, 10.3%. Moreover, the growth in the test on UO-31 renal was 2.96% (active); in the test on TK-10 renal, 19.1%; in the test with ACHN renal it was 10.8%; with CAKI-1 renal, 57.2%; in the test with A498 renal it was -43.8% (active); in the test with CCRF-CEM leukemia it was -13.7% (active). Besides, the growth in the test with MOLT-4 leukemia is -1.1% (active).

As for `CC[C@H](C)[C@H]1NC(=O)[C@@H](N[C@](C)(O)[C@@H](N)CC(C)C)[C@@H](C)OC(=O)[C@H](Cc2ccc(OC)cc2)N(C)C(=O)[C@@H]2CCCN2C(=O)[C@H](CC(C)C)NC(=O)[C@@H](C)C(=O)[C@H](C(C)C)OC(=O)C[C@@H]1O`, the growth in the test with HCT-15 colon is 0.591% (active); in the test on HT29 colon it was -24.6% (active); with SNB-75 CNS, -11.1% (active); in the test with SNB-19 CNS, -12.5% (active); in the test with U251 CNS, -11.8% (active); in the test with PC-3 prostate, 2.33% (active). The growth in the test on SK-MEL-5 melanoma was -56.9% (active); in the test with UACC-62 melanoma, -42.9% (active); with LOX IMVI melanoma, -55.9% (active); in the test with SK-MEL-28 melanoma, -13.6% (active); with SK-MEL-2 melanoma, -55.8% (active); in the test on SN12C renal, -8.75% (active). In addition, the growth with UO-31 renal is -19.9% (active); in the test with TK-10 renal it was -15% (active); in the test on ACHN renal, -10.9% (active); in the test with CAKI-1 renal, -22.1% (active); with A498 renal, -28.9% (active); in the test with CCRF-CEM leukemia, -19% (active).

For the molecule `CC(=O)Nc1ccc(S(=O)(=O)N2C(=O)CCC2C(=O)Nc2ccc(Br)cc2)cc1` (configuration not stated), the growth is 7.48% (active) with HCT-15 colon; 21.4% with HT29 colon; 59% in the test with SNB-75 CNS; 46.1% in the test with SNB-19 CNS; 22.2% with U251 CNS; 17% with PC-3 prostate. Besides, the growth in the test on SK-MEL-5 melanoma is 17.6%; in the test on UACC-62 melanoma, 15.3%; with LOX IMVI melanoma, 6.05% (active); with SK-MEL-28 melanoma, 50.2%; in the test with SK-MEL-2 melanoma, 36.1%; in the test on SN12C renal, 49.9%. Also, the growth in the test on UO-31 renal is 21.9%; with TK-10 renal, 63.6%; with ACHN renal it was 45.3%; with CAKI-1 renal, 32.3%; with A498 renal, 16.8%; in the test on CCRF-CEM leukemia it was 2.98% (active). Also, in the test on MOLT-4 leukemia, the growth was 5.48% (active).

For `Cc1nn(-c2ccc(Cl)cc2)c(=O)n1CCOc1ccccc1Cl`, the growth in the test with HCT-15 colon is 110%; in the test on HT29 colon, 95.9%; with SNB-75 CNS, 70.6%; with SNB-19 CNS it was 115%; with U251 CNS it was 101%; in the test with PC-3 prostate, 88.5%. Also, the growth was 105% in the test on SK-MEL-5 melanoma; 101% in the test on UACC-62 melanoma; 90.1% in the test on LOX IMVI melanoma; 96.6% with SK-MEL-28 melanoma; 126% with SK-MEL-2 melanoma; 93.6% with SN12C renal. Besides, the growth is 94.9% in the test on UO-31 renal; 108% in the test with TK-10 renal; 78.9% in the test on ACHN renal; 85.7% in the test with CAKI-1 renal; 103% with A498 renal; 86.4% in the test on CCRF-CEM leukemia.

Regarding `O=C1Nc2ccc(Br)cc2C1=N/C=c1\[nH]c(=O)/c(=C/c2ccc(Cl)cc2)s1`, the growth in the test with HCT-15 colon was 90.3%; in the test with HT29 colon it was 97.9%; with SNB-75 CNS, 93.9%; in the test on SNB-19 CNS it was 94%; in the test with U251 CNS, 83.7%; in the test on PC-3 prostate it was 92%. In addition, the growth with SK-MEL-5 melanoma is 99.1%; with UACC-62 melanoma, 91.2%; with LOX IMVI melanoma, 103%; with SK-MEL-28 melanoma, 105%; with SK-MEL-2 melanoma, 99.7%; in the test with SN12C renal it was 102%. In addition, the growth in the test on UO-31 renal is 85.2%; in the test with TK-10 renal, 101%; in the test on ACHN renal, 90.8%; with CAKI-1 renal, 101%; in the test with A498 renal, 94.5%; with CCRF-CEM leukemia it was 87.9%. For the same molecule, the growth with MOLT-4 leukemia is 90.9%.
